Screening results deposited in PubChem BioAssay by several laboratories.
Gli-Sufu block: blocks Gli-Sufu signaling in a luciferase reporter; 340,000 compounds, 0.74% hits; Sufu-KO-LIGHT fibroblasts, Gli luciferase reporter luminescence; inhibition, % at 5 µM;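 active = inhibition above about 55%, limit read from the data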;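 note: 0% = DMSO-treated cells and 100% = wells with medium but no cells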
COUP-TFII inh: blocks human COUP-TFII nuclear receptor | inhibition, % at 8.6 µM | 370,000 compounds, 0.7% hits | HEK293T NGFI-A luciferase reporter, luminescence | P24468;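 active = inhibition above a per-plate cutoff, mean inhibition of test wells between control levels plus 3 SD, cut at about 38% in these data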;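 note: cells cotransfected with COUP-TFII expression vector driving the NGFI-A reporter; 0% = median of COUP-TF2 test wells and 100% = reporter-only cells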
NCOA3 inh: human NCOA3 inhibition; inhibition, % at 3.6 µM; 360,000 compounds, 0.17% hits; Q9Y6Q9; HEK293 GAL4-SRC3 luciferase reporter, luminescence;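 active = inhibition above a per-campaign cutoff, the mean of all compounds plus 3 SD, cut at about 60% in these data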;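 note: 0% = DMSO-treated cells and 100% = gossypol-treated cells at 36 µM; higher means less SRC3-driven luciferase light from the GAL4 reporter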
Target sequence (Q9Y6Q9 whole entry, looked up, the tested form may be a part): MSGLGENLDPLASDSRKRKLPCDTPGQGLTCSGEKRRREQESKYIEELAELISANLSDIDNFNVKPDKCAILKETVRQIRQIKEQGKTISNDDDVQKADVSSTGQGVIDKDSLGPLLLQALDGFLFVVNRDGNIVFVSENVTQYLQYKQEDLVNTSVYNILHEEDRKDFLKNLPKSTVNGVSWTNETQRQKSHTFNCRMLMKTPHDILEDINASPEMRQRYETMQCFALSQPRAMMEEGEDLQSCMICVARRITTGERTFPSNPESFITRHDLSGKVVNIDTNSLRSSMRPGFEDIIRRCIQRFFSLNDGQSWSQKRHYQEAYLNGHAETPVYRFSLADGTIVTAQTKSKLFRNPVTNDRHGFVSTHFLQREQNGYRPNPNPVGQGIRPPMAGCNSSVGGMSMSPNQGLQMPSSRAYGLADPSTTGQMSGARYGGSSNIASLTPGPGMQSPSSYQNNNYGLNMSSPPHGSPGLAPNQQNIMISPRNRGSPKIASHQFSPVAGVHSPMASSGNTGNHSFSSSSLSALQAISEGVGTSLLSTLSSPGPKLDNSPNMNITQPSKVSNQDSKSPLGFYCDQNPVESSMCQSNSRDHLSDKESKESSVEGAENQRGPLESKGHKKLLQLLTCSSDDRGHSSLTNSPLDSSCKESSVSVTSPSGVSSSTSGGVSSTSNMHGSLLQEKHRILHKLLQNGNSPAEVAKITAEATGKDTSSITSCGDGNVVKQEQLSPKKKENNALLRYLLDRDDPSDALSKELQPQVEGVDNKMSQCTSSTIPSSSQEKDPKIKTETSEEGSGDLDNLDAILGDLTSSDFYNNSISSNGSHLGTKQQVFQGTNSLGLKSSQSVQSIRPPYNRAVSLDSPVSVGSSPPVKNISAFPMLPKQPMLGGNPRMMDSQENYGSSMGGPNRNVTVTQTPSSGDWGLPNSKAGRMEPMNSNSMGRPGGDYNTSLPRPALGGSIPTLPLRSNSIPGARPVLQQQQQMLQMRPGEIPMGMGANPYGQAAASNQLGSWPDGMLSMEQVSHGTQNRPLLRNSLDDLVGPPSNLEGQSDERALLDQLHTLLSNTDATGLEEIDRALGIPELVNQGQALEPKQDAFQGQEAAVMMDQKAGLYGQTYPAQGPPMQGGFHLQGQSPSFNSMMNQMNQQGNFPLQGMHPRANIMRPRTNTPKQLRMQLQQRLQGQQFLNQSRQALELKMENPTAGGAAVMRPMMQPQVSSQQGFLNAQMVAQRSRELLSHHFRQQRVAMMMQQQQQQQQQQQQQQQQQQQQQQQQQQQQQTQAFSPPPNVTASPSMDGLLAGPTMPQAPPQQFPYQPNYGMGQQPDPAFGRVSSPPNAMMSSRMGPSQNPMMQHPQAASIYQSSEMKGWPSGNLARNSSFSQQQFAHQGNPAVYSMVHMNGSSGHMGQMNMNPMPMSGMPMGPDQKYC
SRC2 inh: human SRC2 (NCOA2) inhibition; Q15596; HEK293 GAL4-SRC2 luciferase reporter, luminescence; inhibition, % at 9 µM; 370,000 compounds, 0.17% hits; AID 651957;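 active = inhibition above the mean inhibition of all tested compounds plus 3 SD, set per campaign, cut at about 52% in these data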;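 note: 0% = DMSO treated cells and 100% = cells given Gossypol at 36 µM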
LRH-1 inv ag: suppresses constitutive activity of human LRH-1. 360,000 compounds, 0.13% hits. O00482. HEK293T StAR-luciferase reporter, LRH-1 transfected, 24 h. inhibition, % at 3.6 µM;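 active = inhibition above the mean inhibition of all tested compounds plus 3 SD, cut at about 73% in these data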;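 note: 0% = DMSO wells and 100% = reporter-only cells lacking LRH-1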
SRC1 inh: inhibits human SRC1 coactivator; HEK293 GAL4-SRC1 luciferase reporter, luminescence; inhibition, % at 3.6 µM; 360,000 compounds, 0.12% hits; AID 588354;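 active = inhibition above the campaign mean plus 3 SD, with each screening campaign given its own cutoff, cut at about 60% in these data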;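 note: 0% = DMSO treated cells and 100% = gossypol at 36 µM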
Gli antag conf: Gli-SUFU antagonism confirmation, single concentration; shares compounds with Gli-Sufu block; Sufu-KO-LIGHT cells, Gli luciferase reporter, luminescence; inhibition, % at 5 µM; 2,500 compounds, 40% hits; AID 602428;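 active = mean inhibition at 5 µM reaching about 45%, limit read from the data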;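 note: plate controls were DMSO-treated cells for no effect and wells lacking cells for full effect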
SufuKO cytotox: cytotoxic in Gli-SUFU antagonist counter-screen; cytotoxicity, % at 5 µM; shares compounds with Gli-Sufu block; Sufu-KO-LIGHT cells cytotoxicity, ATP luminescence; AID 651994; 2,500 compounds, 32% hits;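 active = mean cytotoxicity at 5 µM above about 25%, limit read from the data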;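 note: cells exposed to compound overnight for roughly 16 to 18 hours; plate controls were DMSO wells with cells for no effect and medium without cells for full effect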
Wnt3a counter: Wnt3a reporter inhibition counter-screen; shares compounds with Gli-Sufu block; Wnt-LIGHT cells, Wnt3a-driven luciferase reporter, luminescence; inhibition, % at 6.25 µM; 2,500 compounds, 20% hits;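 active = mean inhibition above about 25%, limit read from the data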
Gal4-VP16 ctr: VP16 inhibition counter-screen for COUP-TFII; AID 687007; 2,500 compounds, 25% hits; HEK293 Gal4-VP16 luciferase reporter, luminescence; inhibition, % at 8.5 µM; shares compounds with COUP-TFII inh; in the data active = inhibition above about 13%
NR2F2 inh conf: COUP-TFII (NR2F2) inhibition, confirmation assay; shares compounds with COUP-TFII inh; HEK293 NGFI-A luciferase reporter, luminescence; inhibition, % at 8.5 µM; 2,500 compounds, 45% hits;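 active = mean inhibition over three repeats above a set limit taken from the earlier primary screen, cut at about 38% in these data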;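 note: 100% = cells given the luciferase reporter alone without the COUP-TF2 vector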
Starred values were filed as active, the others as inactive; . = not tested or not shown. Hits are enriched below; roughly 1.2% of the tested compounds scored in any of these assays.

SMILES | Gli-Sufu block | COUP-TFII inh | NCOA3 inh | SRC2 inh | LRH-1 inv ag | SRC1 inh | Gli antag conf | SufuKO cytotox | Wnt3a counter | Gal4-VP16 ctr | NR2F2 inh conf
COc1ccc(/C=C/C(=O)OCCNC(=O)c2ccncc2)cc1OC | -1.9 | 8.5 | 7.2 | -12.4 | -6.6 | -3.6 | . | . | . | . | .
O=S1(=O)N[C@@H](Cc2ccccc2)COc2cc(N3CCCCC3)ccc21 | . | 10.2 | . | 6.1 | . | . | . | . | . | . | .
COc1cccc(Cn2c(NCc3ccco3)nc3c2c(=O)n(C)c(=O)n3C)c1 | 80.9* | 49.2* | . | 22.1 | . | . | 79.7* | 40.6* | 39.4* | 0.6 | 24.2
Cc1cc(NC(=O)Cc2ccccc2)c2ccccc2n1 | 66.1* | 58.4* | 26.8 | 33.9 | 22.4 | 38.1 | 58.9* | 36.8* | 30.4* | 0.3 | 39.1*
COc1cccc2sc(Nc3nnc(-c4ccccc4Cl)o3)nc12 | 3.0 | -6.0 | -6.0 | 3.9 | 39.9 | -8.0 | . | . | . | . | .
C#CC[N+](C)(C)CCCCCCCCCCCC | 84.3* | 41.3* | 59.4 | 31.3 | 53.1 | 38.6 | 80.6* | 28.1* | 21.7 | 0.6 | 29.9
c1ccc2c(c1)OCC(CNc1ncnc3sccc13)O2 (stereo not drawn) | 75.7* | 77.9* | 33.4 | 30.3 | 42.4 | 19.5 | 74.5* | 20.5 | 22.4 | -16.7 | 57.9*
CNC(=O)c1ccc(-c2cc3onc(-c4ccccc4)c3c(=O)n2C)cc1 | -68.5 | -16.3 | -79.8 | -46.9 | -123.6 | -106.3 | . | . | . | . | .
Cc1ccc(/C=C2\SC(=S)N(CCCC(=O)NNC(=O)c3ccccc3O)C2=O)cc1 | 60.4* | 70.0* | 58.0 | 87.5* | 24.0 | 52.9 | 58.9* | 13.9 | 100.4* | 23.1* | 38.5*
CCN(CC)c1ccc(Nc2nc(N3CCOCC3)c3ccccc3n2)cc1 | 66.5* | 59.7* | 36.9 | 29.3 | 34.2 | 12.9 | 61.8* | 31.3* | 8.2 | 7.6 | 43.0*
C[C@@H]1CN([C@@H](C)CO)C(=O)CCCn2nncc2CO[C@@H]1CN(C)C(=O)C1CC1 | . | 1.8 | . | -23.3 | . | . | . | . | . | . | .
O=C(C[n+]1ccccc1)c1ccc(-c2ccccc2)cc1 | 10.8 | -5.3 | 7.2 | -2.1 | 1.8 | -16.1 | . | . | . | . | .
COc1ccc(OCC(=O)Nc2ccc(N3CCN(C(=O)c4ccco4)CC3)cc2)cc1 | 16.8 | 4.7 | 6.4 | 0.3 | -1.6 | 0.2 | . | . | . | . | .
CCN(CC)C(=O)c1oc2ccc(S(=O)(=O)N3CC(C)CC(C)C3)cc2c1C (stereo not drawn) | 63.0* | 51.2* | 21.5 | 14.1 | 24.6 | -19.9 | 62.3* | 22.9 | 43.8* | 1.3 | 48.6*
CCN1CCS/C1=C\C=C\C1=[N+](CC)CCS1 | 80.7* | 68.1* | 33.7 | -11.5 | 57.1 | 42.4 | 87.2* | 33.5* | 50.2* | 11.8 | 63.6*
C[C@H]1[C@@H](OC(=O)Nc2ccccc2C(F)(F)F)CC[C@@]23CCCN2C(=O)CCC[C@@H]13 | . | 8.0 | . | . | . | . | . | . | . | . | .
Cc1cc(C(=O)CSc2nnc3ccccn23)c(C)n1-c1ccccc1 | 54.3 | 40.4* | 66.0* | 45.7 | 58.3 | 58.6 | 64.6* | 40.2* | 95.8* | 5.4 | 57.3*
COc1ccc(N2CCN(C(=O)c3ccc(CNS(=O)(=O)c4ccc(C)cc4)cc3)CC2)cc1 | -15.7 | 9.6 | 4.2 | 14.4 | -14.1 | 3.7 | . | . | . | . | .
COc1cc(NC(=O)CSc2nc3[nH]ncc3c(=O)n2-c2ccccc2C)cc(OC)c1OC | -7.3 | -0.8 | -3.0 | -9.0 | 17.9 | 0.7 | . | . | . | . | .
